This is a sample that favours compounds with a hit; in the whole collection about 2.2% have one here.
MITF TRPM1 inh – MITF TRPM1 promoter inhibition in SK-MEL-5 cells | SK-MEL-5 TRPM1 promoter luciferase, 24 h | inhibition, % at 12.5 µM | 330,000 compounds, 0.83% hits | AID 488899;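 active means mean inhibition across replicates of 60% or more, whatever share of single replicates reaches that level; inconclusive means some that reach 60%, reason not given; inactive means mean inhibition across replicates below 60%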
LGR2 inh – inhibitors of bursicon-induced Drosophila LGR2 receptor cAMP signaling. AID 720647. 380,000 compounds, 0.35% hits. HEK293 LGR2, CRE-luciferase, bursicon-stimulated, 4 h. inhibition, % at 9.99 µM;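 active means drop in luminescence signal, shown as inhibition above about 50% in the replicate tests, limit read from the data, passing the limit was not always enough; inconclusive means probably only some replicates passing the limit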;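 further: agonist challenge used bursicon conditioned medium at about half maximal strength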
LMP1 NFkB inh – reduces LMP1-driven NF-kappaB luciferase signal; inhibition, % at 12.5 µM; LMP1-induced NF-kappaB luciferase reporter cells, luminescence; 350,000 compounds, 0.69% hits; in the data active means inhibition above about 41%; inconclusive means no clear call, values can overlap the other calls;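 further: 0% = neutral control wells and 100% = reference inhibitor control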
PGC1a acetyl inh – lowers PGC1a acetylation signal in U2OS cells; AlphaScreen anti-acetyl-lysine; with virally co-expressed GCN5 acetyltransferase; inhibition, % at 15.6 µM; 350,000 compounds, 0.17% hits; AID 651687;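 active means every replicate shows inhibition of at least 40%; inconclusive means mean inhibition at least 40% but some replicate below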;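 further: 0% = neutral control wells and 100% = positive control wells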
EWS-Fli block – EWS/Fli transcriptional activity inhibition; AID 651661; A673 NR0B1-luciferase reporter, viability-normalised; 350,000 compounds, 0.67% hits; inhibition, % at 12.6 µM;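 active means mean inhibition of at least 50% after viability correction, with every replicate also passing that limit; inconclusive means mean reaches 50% but only one of two replicates passes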;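 further: firefly luciferase signal divided by Alamar Blue viability fluorescence both relative to DMSO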
PAX8 reporter – PAX8 transcriptional activity inhibition | RMG-I TPO-luciferase reporter, SteadyGlo, 24 h | inhibition, % at 12.6 µM | 360,000 compounds, 1.2% hits | AID 652154;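 active means mean replicate inhibition at least 60% with every replicate also reaching 60%; inconclusive means only one of the two criteria is met; inactive means mean below 60% and not all replicates reaching 60%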;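 further: luciferase light reporting Pax8 driven TPO promoter activity; plate controls were median of neutral control wells for no effect and mitoxantrone controls for full effect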
The depositor's hits bear a star; ? = inconclusive; . = not tested or not shown; ! = a repeat was not active.

SMILES	MITF TRPM1 inh	LGR2 inh	LMP1 NFkB inh	PGC1a acetyl inh	EWS-Fli block	PAX8 reporter
Cc1oc(-c2cccc(Cl)c2)nc1CN1CCC(C(=O)NCCCN2CCCC2=O)CC1	2	2	0	-11	-9	-6
Cc1c(C=NNc2ccccc2)[nH]c(=O)[nH]c1=O	-8	7	-3	.	17	-27
CCC(C)(C)c1ccc(OCCCC[n+]2ccccc2)c(C(C)(C)CC)c1	100*	19	15	.	27	88*
Cc1cc(OCc2nc(N)nc(N)c2-c2ccc(Cl)c(Cl)c2)ccc1[N+](=O)[O-]	45	22	2	12	63*	44
C=CCSc1nnc(CCCCCN2C(=O)c3cccc4cccc(c34)C2=O)o1	38	8	59*	0	3	-2
O=C(Nc1ccc(F)cc1)N1CC(=O)N2[C@@H](CO)[C@@H](c3ccc(C#Cc4ccc(F)cc4)cc3)[C@@H]2C1	.	11	.	-1	2	119*
O=C(O)c1c2c(nc3ccccc13)/C(=C/c1ccc(O)cc1)CC2	28	71*	53*	.	20	0
C[C@H](CO)N1C[C@H](C)[C@@H](CN(C)S(=O)(=O)c2ccc(F)cc2)Oc2ccc(NC(=O)Nc3ccc(C(F)(F)F)cc3)cc2C1=O	1	13	1	5	6	75*!
CCC(=O)N1CCC2(CC1)CN(S(C)(=O)=O)[C@@H](CO)c1[nH]c3cc(OC)ccc3c12	.	11	.	-2	0	.
C/C(=N\NC(=O)c1cc(Br)ccc1O)c1ccccn1	28	-45	4	.	-11	9
O=C(C=C=Nc1ccccc1)C(=O)N=C=Cc1ccccc1	82*	21	-10	-27	7	80*
C[C@H](CO)N1C[C@H](C)[C@H](CN(C)S(=O)(=O)c2cccs2)OCCCC[C@H](C)Oc2ccc(NC(=O)CCC(F)(F)F)cc2C1=O	.	-1	.	9	5	14
CC(C)Oc1ccc(C(CCNCc2ccc(O)cc2)c2ccccc2)cc1 (centres undefined)	86*	-6	4	11	?	25
C[C@H]1CN([C@@H](C)CO)C(=O)c2cccc(NC(=O)NC3CCCCC3)c2O[C@@H]1CN(C)S(=O)(=O)c1ccccc1	.	1	.	2	5	-1
N=c1n(Cc2ccccc2)c2ccccc2n1Cc1ccccc1	-3	14	15	.	.	34
CN(C)c1ccc(/C=C/c2nc3ccccc3c(=O)[nH]2)cc1	52	91*	48*	.	79*	-50
COc1ccc(NC(=O)Nc2ccc3c(c2)CC(=O)N([C@@H](C)CO)C[C@@H](C)[C@H](CN(C)Cc2ccc(-c4ccccc4)cc2)O3)cc1	.	15	.	-13	24	75*
C[C@H](CO)N1C[C@H](C)[C@@H](CN(C)Cc2ccc(Cl)c(Cl)c2)Oc2ccc(NC(=O)Cn3cnnn3)cc2C1=O	-14	5	-8	-6	-3	-27
CC(=O)Nc1ccc2c(c1)C(=O)N(C)[C@H]1CC[C@H](CC(=O)N3CCc4ccccc4C3)O[C@@H]1CO2	.	3	.	10	6	-2
Oc1cc(NCc2ccc(Cl)cc2)cc2cccnc12	13	-5	47*	6	3	-2
Cn1c(/C=C/c2ccc(Br)cc2)c([N+](=O)[O-])c(=O)n(C)c1=O	37	42	-1	-1	-1	63*
CC(C)(C)NC(=O)C(c1ccc(C#N)cc1)n1c(=O)c(-c2cc3ccccc3[nH]2)nc2ccccc21 (centres undefined)	.	-12	.	.	17	65*
CCCCCOc1ccc(NC(=O)C(=O)NCCCn2ccnc2)cc1	9	.	5	.	.	77*
C[C@@H]1CCCCO[C@H](CN(C)S(=O)(=O)c2ccc(F)cc2)[C@H](C)CN([C@@H](C)CO)C(=O)c2cc(NS(=O)(=O)c3ccc(Cl)cc3)ccc2O1	.	10	.	-15	8	81*
Cc1cccc(-c2ccc([C@H]3[C@H]4CN(S(=O)(=O)c5cccc(C)c5)CCCCN4[C@H]3CO)cc2)c1	.	13	.	3	16	103*
SMILES	MITF TRPM1 inh	LGR2 inh	LMP1 NFkB inh	PGC1a acetyl inh	EWS-Fli block	PAX8 reporter
CCS(=O)(=O)c1ccc(N=Nc2ccc(O)c3ncccc23)c(OC)c1	66*	47	-14	34	11	97*
Cc1ccc2c(c1)CCCN2C(=O)CCc1nc2ccccc2c(=O)[nH]1	.	16	5	8	65*	20
CCOc1ccc(OCC(=O)N(CCC2=CCCCC2)c2c(N)n(Cc3ccccc3)c(=O)[nH]c2=O)cc1	77*	27	-5	8	39	-9
C[C@@H]1CN([C@@H](C)CO)S(=O)(=O)c2ccc(-c3ccncc3)cc2O[C@@H]1CN(C)C(=O)CN(C)C	.	-16	.	1	-9	0
COc1ncnc2c1ncn2CCCNCCCN1CCCC1=O	.	-19	4	.	2	72*
CO[C@@H](CN(C)Cc1nccs1)[C@@H](C)CN([C@@H](C)CO)S(=O)(=O)c1ccc(C)cc1	.	2	.	-7	2	.
CN1OC[C@@H]2CN(C(=S)Nc3cc(C(F)(F)F)cc(C(F)(F)F)c3)[C@H](c3ccccc3Br)C[C@@H]21	.	8	.	.	10	84*
Cc1noc(C)c1NC(=O)N(C)C[C@@H]1OCCCC[C@H](C)Oc2ccc(NC(=O)Cc3ccccc3)cc2C(=O)N([C@H](C)CO)C[C@@H]1C	.	9	.	1	-7	.
CC1C(=O)N2CCCc3cc(S(=O)(=O)N4CCCCC4)cc1c32 (centres undefined)	-2	-11	-1	.	-5	-8
O=C(N/N=C/c1ccccn1)c1cc(C2CC2)[nH]n1	-68	-51	-13	-12	-79	-57
COc1ccc(/C=N/Nc2nnc(C)n2N)cc1OC	11	-7	60*	4	-6	19
Cc1ccc(C(=O)Nc2ncc([N+](=O)[O-])s2)cc1	63*	.	68*	-23	76*	87*
C[C@H]1CN([C@@H](C)CO)C(=O)c2cccc(NC(=O)Nc3ccc(F)cc3)c2O[C@@H]1CN(C)S(C)(=O)=O	.	1	.	4	10	4
Cc1noc(C)c1S(=O)(=O)N(C)C[C@H]1OCCCC[C@H](C)Oc2ccc(NS(=O)(=O)c3ccc(Cl)cc3)cc2C(=O)N([C@H](C)CO)C[C@@H]1C	.	2	.	-4	4	70*
C[C@H](CO)N1C[C@H](C)[C@H](CN(C)CC2CC2)Oc2cc(-c3cccc(C#N)c3)ccc2S1(=O)=O	.	7	.	1	-1	-4

Source: PubChem BioAssay (Broad Institute)
